Results: PubChem BioAssay (NCATS)
Results filed as inconclusive are left out. A call without a number means that no potency is given here. A number with no mark means an inactive call. Activity calls are given as the source filed them. Calls come from the whole dose curve; as a rule, active = well fitted inhibition curve with a large enough effect; inconclusive = small, poorly fitted or top-dose-only effect; inactive = flat fitted curve, though single readings scatter.

Columns and labels:
[1] = molecular target: Glutathione peroxidase 1 (Homo sapiens) (UniProt P07203); experiment: Primary qHTS Assay for Inhibitors of Recombinant Selenoprotein Glutathione Peroxidase 1 (GPX1) (AID 1845191)
Outline: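 GR-coupled readout: NADPH consumption tracked by fluorescence, ex 340/em 450 nm, at t=0 and after 15 min at RT. Final mix 10 nM GPX1, 1 mM GSH, 0.5 mM CHP, 0.5 mM NADPH, 100 nM GR, 0.01% BSA, following 30 min enzyme–compound preincubation.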

[2] = molecular target: Phospholipid hydroperoxide glutathione peroxidase GPX4 (Homo sapiens) (UniProt P36969); experiment: Primary qHTS Assay for Inhibitors of Recombinant Selenoprotein Glutathione Peroxidase 4 (GPX4) (AID 1845192)
Outline: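 Steps: GPX4 plus compound, 30 min RT; add GR/GSH/NADPH master mix; start with cumene hydroperoxide; read 340/450 nm fluorescence at 0 and 15 min. Finals were 200 nM GPX4, 1 mM GSH, 0.5 mM CHP, 0.5 mM NADPH, 100 nM GR.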
Note: nearly all actives have a fitted effect of over 65% in size.
Potency is the fitted concentration of half-maximal effect.

Phospholipid hydroperoxide glutathione peroxidase GPX4 (Homo sapiens), sequence (P36969 whole entry, looked up): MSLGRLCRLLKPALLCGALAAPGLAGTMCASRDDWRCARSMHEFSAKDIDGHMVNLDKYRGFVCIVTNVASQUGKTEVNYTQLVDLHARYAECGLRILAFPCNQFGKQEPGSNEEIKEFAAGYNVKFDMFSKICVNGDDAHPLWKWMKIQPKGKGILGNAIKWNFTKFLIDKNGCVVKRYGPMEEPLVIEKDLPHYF
Glutathione peroxidase 1 (Homo sapiens), sequence (P07203 whole entry, looked up): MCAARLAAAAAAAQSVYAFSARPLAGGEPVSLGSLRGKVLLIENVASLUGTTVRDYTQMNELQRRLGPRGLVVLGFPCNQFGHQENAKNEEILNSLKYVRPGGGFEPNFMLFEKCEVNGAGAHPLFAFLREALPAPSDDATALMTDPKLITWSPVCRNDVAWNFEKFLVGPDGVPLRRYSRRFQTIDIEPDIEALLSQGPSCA

Compound | Potency [1] | Potency [2]
CN1CCN(C(c2ccc(F)cc2)c2sc3nc(-c4ccco4)nn3c2O)CC1 (stereo unspecified) | inactive | –
CCCCCCCCCCCCCCCC(=O)OCC=C(C)C=CC=C(C)C=CC1=C(C)CCCC1(C)C | inactive | inactive
CNc1ncc(-c2ccc3c(=O)c(C(=O)O)cn(C4CC4)c3c2C)cc1C | inactive | inactive
CCCCCCC(COC(=O)c1cccnc1)(COC(=O)c1cccnc1)COC(=O)c1cccnc1 | inactive | inactive
C[N+]1(C)C2CC[C@H]1CC(OC(=O)C(O)c1ccccc1)C2 (stereo partly specified) | inactive | inactive
OCC1OC(c2ccc(Cl)c(Cc3ccc(OC4CCOC4)cc3)c2)C(O)C(O)C1O (stereo unspecified) | inactive | inactive
CC=CC1=C(C(=O)O)N2C(=O)[C@@H](NC(=O)[C@H](N)c3ccc(O)cc3)[C@H]2SC1 | 7.85 µM (active) | inactive
O=C(OC1C[C@@H]2CC3C[C@@H](C1)N2CC3=O)c1c[nH]c2ccccc12 (stereo partly specified) | inactive | inactive
CCC(C)CC(C)CCCCCCCCC(=O)N[C@H]1C[C@@H](O)[C@@H](NCCN)NC(=O)[C@@H]2[C@@H](O)CCN2C(=O)[C@H]([C@H](O)CCN)NC(=O)[C@H]([C@@H](O)[C@H](O)c2ccc(O)cc2)NC(=O)[C@@H]2C[C@@H](O)CN2C(=O)[C@H]([C@@H](C)O)NC1=O (stereo partly specified) | inactive | inactive
Cc1ccc(S(=O)(=O)O)cc1 | inactive | inactive
CC[C@@H]1CCN[C@H](C(=O)N[C@@H]([C@H]2O[C@H](SC)[C@H](O)[C@@H](O)[C@H]2O)[C@H](C)Cl)C1 | inactive | inactive
COc1ccc(CC(C)(C)NC[C@H](O)c2cc(O)cc3c2OCC(=O)N3)cc1 | inactive | inactive
CN1C2CC[C@@H]1CC(OC(=O)[C@H](CO)c1ccccc1)C2 (stereo partly specified) | inactive | inactive
OC[C@H]1O[C@H](O)[C@H](O)[C@@H](O)[C@@H]1O | inactive | inactive
CCN1CCC(=C2c3ccccc3CCc3ccccc32)C1C (stereo unspecified) | inactive | inactive
CO/N=C(\C(=O)N[C@@H]1C(=O)N2C(C(=O)O)=C(Cn3ccc(=N)n3CCO)CS[C@H]12)c1csc(N)n1 | 18 µM (active) | inactive
CO[C@H]1C[C@@H]2CC[C@@H](C)[C@@](O)(O2)C(=O)C(=O)N2CCCC[C@H]2C(=O)O[C@H]([C@H](C)C[C@@H]2CC[C@@H](OCCO)[C@H](OC)C2)CC(=O)[C@H](C)/C=C(/C)[C@@H](O)[C@@H](OC)C(=O)[C@H](C)C[C@H](C)\C=C/C=C\C=C/1C | inactive | 3.98 µM (active)
[2H]C([2H])([2H])C(O)(CCO[C@@H](C)[C@H]1CC[C@H]2/C(=C/C=C3\C[C@@H](O)C[C@H](O)C3=C)CCC[C@]12C)C([2H])([2H])[2H] | inactive | inactive
O=P(O)(O)OC1C(OP(=O)(O)O)C(OP(=O)(O)O)C(OP(=O)(O)O)C(OP(=O)(O)O)C1OP(=O)(O)O (stereo unspecified) | inactive | inactive
CNCC(=O)OCc1cccnc1N(C)C(=O)OC(C)[n+]1cnn(C[C@](O)(c2cc(F)ccc2F)[C@@H](C)c2nc(-c3ccc(C#N)cc3)cs2)c1 (stereo partly specified) | inactive | inactive
O=C1[C@@H]2[C@H]3CC[C@H](C3)[C@@H]2C(=O)N1C[C@@H]1CCCC[C@H]1CN1CCN(c2nsc3ccccc23)CC1 | inactive | inactive
